High-throughput results: PubChem, several laboratories
Shown are actives, neighbours in structure and some others; about 1.5% of the full set was active somewhere.
CRFR2-BP ag – agonists of human CRF-binding protein/CRF-R2 receptor complex | HEK293 CRF-R2/CRF-BP, calcium dye fluorescence (FLIPR); percent of saturating CRF peptide response | AID 588473 | activation, % at 13.2 µM | 0.46% of 350,000 active;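 active = activation of at least 50%, plus an integration ratio under a set limit after plate pattern correction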
IDE cell inh – cellular human IDE inhibition. inhibition, % at 5.59 µM. HEK cells, FAbetaB cleavage, fluorescence polarization. AID 434962. P14735. 0.41% of 320,000 active;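 active = percent inhibition above the average of all tested compounds plus 3 SD, set per screening campaign, cut at about 16% in these data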;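 also: IDE supplied by intact live HEK cells; FP after avidin binding of uncleaved biotin substrate so inhibition keeps polarization high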
IDE cell activ – IDE (human) activation, cell-based; HEK cells, FAbeta-B cleavage, fluorescence polarization; 0% vehicle, 100% cell-free pure enzyme wells; 0.073% of 340,000 active; AID 493087; activation, % at 5.96 µM;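 active = activation above the mean of all tested compounds plus 3 SD, set per screening campaign, cut at about 17% in these data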
cardiac RTF act – increases calcium sensitivity of human cardiac regulated thin filaments; P19429+P45379; IANBD-labeled TnC RTF fluorescence at EC20 calcium; 0% EC20 calcium, 100% full calcium; activation, % at 7.2 µM; 0.24% of 340,000 active;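 active = activation above the mean over all tested compounds plus 3 SD, cut at about 30% in these data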;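 also: rise in fluorescence read as greater calcium sensitivity of cardiac thin filaments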
Cardiac RTF inh – cardiac RTF calcium desensitization; P19429+P45379; IANBD-labeled cardiac RTF, Ca2+ fluorescence; inhibition, % at 7.15 µM; 0.12% of 340,000 active; AID 493244;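 active = inhibition above the mean inhibition of all tested compounds plus 3 SD, cut at about 17% in these data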;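 also: assay run at fixed EC70 calcium of 1.6 mM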
CRFBP-R2 block – CRF-BP/CRF-R2 complex antagonism | HEK293 CRF-R2/CRF-BP, CRF-induced calcium fluorescence | inhibition, % at 11.8 µM | 0.59% of 350,000 active | AID 588475;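 active = inhibition of the ligand-induced calcium signal above about 50% at the single tested concentration, limit read from the data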
IDE cell inh cf – cellular human IDE inhibition, confirmation; HEK cells, FAbetaB cleavage, fluorescence polarization; AID 435028; shares compounds with IDE cell inh; 51% of 1,200 active; inhibition, % at 5.59 µM;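 active = mean inhibition across triplicate wells above the cutoff set by the earlier primary insulin-degrading enzyme screen, cut at about 16% in these data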
HEK cytotox – kills HEK cells in IDE inhibitor counter-screen. HEK293 cytotoxicity, ATP luminescence. inhibition, % at 5.59 µM. shares compounds with IDE cell inh. 28% of 1,200 active; in the data active = inhibition above about 22%
A number is an active result; 0 = inactive; - = not tested or not shown.

SMILES	CRFR2-BP ag	IDE cell inh	IDE cell activ	cardiac RTF act	Cardiac RTF inh	CRFBP-R2 block	IDE cell inh cf	HEK cytotox
C=CCC1=C/C(=C\c2c(N)n3nc(CC(=O)N4CCCC4)sc3nc2=O)C=C(OC)C1=O	71	26	0	0	0	0	26	0
CC(=O)N(C(C)=O)c1nc(-c2ccccc2)cn1/N=C/c1ccccc1	0	25	0	0	0	0	20	0
COc1cc(/C=C/C(=O)C2C(=O)C=C(C)OC2=O)cc(OC)c1O (centres undefined)	0	24	0	0	0	0	35	0
COc1ccc(C(=O)OCC(=O)N2CCN(C(=O)c3ccco3)CC2)cc1OC	0	0	0	0	0	0	-	-
CCOCCCNc1nc2c(C)cccn2c(=O)c1/C=C1\SC(=S)N(C(C)CC)C1=O (centres undefined)	109	17	0	0	0	0	80	0
COc1cccc(-c2cc(C(=O)NC3CCCC3)c3ccccc3n2)c1	0	0	-	-	-	0	-	-
Nc1c2c(nc3ccn(-c4ccccc4)c(=O)c13)CCCCC2	0	18	0	0	0	0	19	0
Cc1ccc(S(=O)(=O)CC(=O)N2CCN(c3ccc([N+](=O)[O-])cc3)CC2)cc1	0	19	0	0	0	0	0	23
Cc1nn(C(C)C(=O)NC2CCCCC2)c(=O)c2nn(-c3ccccc3)c(C)c12 (centres undefined)	0	0	0	0	0	0	-	-
COc1cc(Br)cc2cc(C(=O)N3CCOCC3)c(=O)oc12	0	0	0	0	0	0	-	-
CCOCCCNC(=O)c1ccc(N2CC3CC(C2)c2cccc(=O)n2C3)c(NC(=O)Nc2cccc(OC)c2)c1 (centres undefined)	0	0	0	0	0	0	-	-
Nc1c(C=C2C=CC(=O)C=C2)c(=O)nc2sc(CC(=O)N3CCOCC3)nn12	0	0	0	0	0	0	-	-
Cc1cc(C)c2c(=O)n(CC(=O)Nc3ccc(Cl)cc3)sc2n1	0	46	0	0	0	0	0	76
CN(CC(=O)Nc1ccc(N2CCOCC2)cc1)C(=O)CSc1ccc(F)cc1	0	0	0	0	0	0	-	-
CS(=O)(=O)c1cccc(C(=O)Nc2ccc(-c3nc4ccccc4[nH]3)cc2)c1	0	28	0	0	0	0	0	36
CSc1ccc(S(=O)(=O)N2CCC(C(=O)Nc3ccccc3C(F)(F)F)CC2)cc1	0	0	0	0	0	0	-	-
C=CCOC(=O)C1=C(C)Nc2ncnn2C1c1cc(Br)ccc1F (centres undefined)	0	0	0	0	0	0	-	-
Nc1c(C(=O)N/N=C/c2ccc(Cl)cc2)cnn1-c1ccccc1	0	18	0	0	0	0	0	0
COc1ccc(-c2nnc(NC(=O)c3ccc(S(=O)(=O)N4COCC4(C)C)cc3)o2)cc1	0	0	0	0	0	0	-	-
COc1ccccc1N1C(=O)C2C(C(=O)c3ccccc3)=NN(c3ccc(Br)cc3)C2C1=O (centres undefined)	0	0	-	-	-	0	-	-
CCOC(=O)C1=C(C)NC(C)=C(C(=O)OCC)C1/C=C/c1ccccc1	0	0	0	0	0	0	-	-
Cc1ccc(NC(=O)Cn2sc3nc(C)cc(C)c3c2=O)c(Cl)c1	0	54	0	0	0	0	0	27
COc1ccc(NC(=O)COC(=O)CN2C(=O)C3CCCCC3C2=O)cc1 (centres undefined)	0	-	-	-	-	0	-	-
NC(N)=N/N=C/c1cc([N+](=O)[O-])ccc1O	0	0	0	0	0	0	-	-
COc1ccc(N=Cc2c(OC)ccc3ccccc23)cc1	0	0	0	0	0	0	-	-
CCN(CC)c1ccc(/C=C/C(=O)c2ccc(Br)cc2)cc1	325	163	0	476	0	0	61	0
CCCCn1c(N)c(N(CC)C(=O)c2c(CC)noc2C)c(=O)[nH]c1=O	0	0	0	0	0	0	-	-
COc1ccc(N=Cc2sc(O)c3ccccc23)cc1	271	61	0	79	0	0	90	0
Cc1ccc(N(CC(=O)N/N=C/c2cccc(Br)c2)S(C)(=O)=O)cc1	0	27	0	0	0	0	17	0
